In PubChem BioAssay AID588497 (NMMLSC, 2011):
About 780 (0.22%) of roughly 360,000 compounds were called active. Roughly 4% stayed inconclusive and do not appear here. The full list was thinned out, with actives kept by preference. A number with no mark means an inactive call. Cut-off read from the data, not from the text of the source: active = inhibition above about 35% (passing the limit was not always enough); inconclusive = no clear call, values can overlap the other calls.

What follows are molecules tested on Botulinum neurotoxin type F light chain protease (Clostridium botulinum) (assay: BoNT/F light chain protease inhibitors, primary screen, biochemical, flow cytometry, MLPCN library (AID 588497; note: plate controls were buffer without enzyme for full effect and enzyme alone for no effect)). Conditions: Multiplex microsphere protease cleavage assay, at 10 µM, stronger effect = higher value.

Structure (SMILES) | inhibition
CN1CCN(CC#CCC2(O)c3ccccc3-c3ccccc32)CC1 | -6.9%
Nc1nc2c(Br)ccc(Br)c2cc1C(=O)NCCc1ccccc1 | -1%
CCc1nc2c(OCc3ccc(Cl)cc3Cl)cccn2c1N(C)C(=O)C(C)C | -7.2%
CC1(C(=O)NCc2cccc3ccccc23)CCN1Cc1ccc(-c2ccccc2)o1 (stereo not drawn) | -9.6%
O=C(NCCc1c[nH]c2ccccc12)C1CCN(Cc2ccc(Br)cc2)CC1 | -27.7%
Cc1ccc2nc(-c3ccco3)c(Cc3cccc(Cl)c3)n2c1 | 0%
CC1(C)CC(=O)C=C(N2CCOCC2)C1 | -0.6%
Cc1cc(C(=O)NNC(=O)CCC2CCCCC2)c(C)o1 | 0.3%
CCN(CC)C(=O)CN(c1cccc(OC)c1)S(=O)(=O)c1ccc(C)cc1 | -9.7%
O=S(=O)(NC1CCCCC1N1CCC(O)CC1)c1ccc(Cl)cc1 (stereo not drawn) | 110% (active)
Cc1ccc2[nH]cc(CCNC(=O)C3CCCCC3)c2c1 | 50% (active)
O=C(CC[C@H]1O[C@@H](n2ccc(=O)[nH]c2=O)[C@H](O)[C@@H]1O)N[C@H](Cc1ccccc1)C(=O)NCCCN1CCCC1=O | 1.4%
CC(C)Cc1nnc(NC(=O)CN2C(=O)NC3(CCCCC3)C2=O)s1 | 7.7%
CC(=O)Nc1cc(-c2cccc(CO)c2)cn2c(-c3cccc(C(F)(F)F)c3)cnc12 | 0.9%
c1ccc(Cc2c(-c3ccco3)nc3c4ccccc4ccn23)cc1 | 4.5%
CC12CCC(=O)C=C1CCC1C2C(O)CC2(C)C1CCC2(O)C(O)CO (stereo not drawn) | -2.7%
C=CCC[C@@H](CCCCC)OC(=O)/C=C/[C@@H](O)[C@H](O)C[C@H](O)CC=C | 4.2%
CCCCCc1c(Cc2ccccc2)ncn1CCc1ccccc1OC | -7%
COc1ccc(CNC(=O)CN(c2ccc(OC)c(Cl)c2)S(=O)(=O)c2ccc(C)cc2)cc1 | -6.9%
COc1ccc(Cl)cc1-c1cc(C(=O)Nc2cc(OC)c(OC)c(OC)c2)[nH]n1 | -0.6%

Structure (SMILES) | inhibition
O=C1Nc2ccccc2NC(c2ccc3c(c2)OCO3)=C1N(Cc1ccc(F)cc1)C(=O)c1ccco1 | -0.6%
CC(C)C[C@@H](COCc1ccc(Cl)cc1)N1CCN(C(=O)c2ccc(Cl)cc2Cl)CCC1=O | -2.4%
CCCCOCCCNC(=O)C[C@@H]1C[C@@]2(C(=O)OC)CCCCC=C2N(CCC2=CCCCC2)C1=O | 7.8%
COC(=O)c1sccc1NC(=O)CCC1CCCC1 | 1.8%
NNC(=O)CNC(c1ccccc1)c1cc(Cl)ccc1NC(=O)c1ccccc1 (stereo not drawn) | 43.2% (active)
Cc1ccc(NS(=O)(=O)c2cc3c(cc2Br)NC(=O)CO3)cc1C | 0.3%
CC1(C(=O)NCc2ccc(F)c(F)c2)Cc2c(-c3ccc4c(c3)OCO4)ccnc2O1 (stereo not drawn) | -7.8%
COc1ccccc1-c1cnn2c(N3CCOCC3)cc(C)nc12 | 38.5% (active)
CN1CCN(c2ccc(NC(=O)c3ccc4c(c3)[nH]c(=O)n4Cc3ccc(F)cc3)cc2)CC1 | -37.9%
Oc1cccc2cc(-c3ccncc3)cnc12 | -5.1%
CCN1CCN(C2CCCCC2NS(=O)(=O)c2ccc(Cl)cc2)CC1 (stereo not drawn) | -2%
NC(Cc1ccc(F)cc1)c1csc(Nc2nncc3ccccc23)n1 (stereo not drawn) | -21.6%
CCc1nc2c(OCc3ccc(C(F)(F)F)cc3)cccn2c1N(C)C(=O)CC(C)C | 0.4%
O=C1/C(=C/c2ccc(F)cc2)SC(=S)N1NS(=O)(=O)c1ccccc1 | 0.7%
O=C(O)c1cc(S(=O)(=O)NC2CCCc3ccccc32)ccc1O (stereo not drawn) | 49% (active)
CC(=O)Nc1cncc(-c2ccccc2CO)n1 | -2.7%
COc1ccc(CCN(Cc2cc3cccc(C)c3[nH]c2=O)C(=O)N2CCCC2)cc1OC | -19.1%
O=C(Cc1ccccc1[N+](=O)[O-])N1CCN(Cc2ccc3c(c2)OCO3)CC1 | -12.3%
FC(F)(F)Oc1ccccc1C(c1nnnn1C1CCCCC1)N1CCN(C/C=C/c2ccccc2)CC1 (stereo not drawn) | -16.7%
CCCCCn1nnnc1-c1nc2cc3ccccc3cc2[nH]c1=O | 4.1%

Structure (SMILES) | inhibition
Cc1cccc(OCC(=O)Nc2ccc(NC(=O)c3ccco3)c(C)c2)c1 | 17.3%
COc1ccccc1-n1cn[nH]c1=S | 0.3%
CCc1nc2c(OCCC3CCCCC3)cccn2c1N(C)C(=O)c1ccco1 | 1.8%
CCOC(=O)C1=CCC2C(=O)N(Cc3ccccc3)C(=O)C12 (stereo not drawn) | 7.8%
CC(C)(C)CC(=O)Nc1nc(C(N)Cc2ccc(C(F)(F)F)cc2)cs1 (stereo not drawn) | -15.5%
O=C(Nc1nnc(CCc2ccccc2)s1)C1CCCO1 (stereo not drawn) | 37% (active)
CCCCCc1c(C)nc(N2CCN(Cc3ccc4c(c3)OCO4)CC2)[nH]c1=O | 39.2% (active)
CCOC(=O)c1ccc(-c2ccc3ncnc(N(C)Cc4sccc4C)c3c2)o1 | 6.1%
COc1cc(N2CCCC2)c(OC)cc1/C=C(/C#N)c1cccc(Br)c1 | 169% (active)
COc1ccccc1N1CCN(CC(=O)NC(=O)NCc2ccco2)CC1 | -6.6%
CC1Cc2ccccc2N1C1=CC(=O)CC(C)(C)C1 (stereo not drawn) | -1.7%
Cc1nc2c(OCc3ccc(Cl)cc3)cccn2c1N(C)Cc1cccs1 | -1.1%
CC(C)Nc1nc(NCCOc2ccccc2Cl)c2sccc2n1 | -12.7%
CCc1nc2ccc(C(=O)Nc3cccc(OC)c3)cn2c1N(CCC(C)C)CCN(C)C | 3%
CN(CC(=O)Nc1ccc(Cl)cc1)C(=O)c1ccc(COc2ccccc2)cc1 | 8.6%
C[C@H]([C@@H](O)[C@@H](O)[C@@H](C)C(C)(C)C)[C@H]1CC[C@H]2C3CC[C@H]4C[C@H](OS(=O)(=O)O)[C@@H](OS(=O)(=O)O)C[C@]4(C)[C@H]3CC[C@]12C (stereo partly drawn) | 7.2%
O=C(NCCc1ccc(Cl)cc1)C1CCCN1C(=O)NCc1ccccc1 (stereo not drawn) | -20.3%
O=C(Nc1nnc(SCc2c(Cl)cccc2Cl)s1)C1CCCO1 (stereo not drawn) | -21.4%
